Experimental data as given in PubChem BioAssay (Tox21).
Records with an inconclusive call do not appear. Entries that show only a call come without a potency. The source made the active and inactive calls. Calls follow the shape of the dose curve; as a rule, active = well fitted activation curve with a large enough effect in the repeat runs; inconclusive = weak or mixed curves; inactive = no such curve, though single readings can be large or run the other way.

Test: qHTS assay for small molecules that induce genotoxicity in human embryonic kidney cells expressing luciferase-tagged ATAD5 (AID 651632); also: nearly all actives have a fitted effect of over 15% in size
Details: HEK293T ATAD5-luciferase induction, 16 h; series mostly up to 83.3 µM
Description: U.S. Tox21 Program National Center for Advancing Translational Sciences [NCATS] NIH Chemical Genomics Center [NCGC] U.S. Environmental Protection Agency [EPA] National Institutes of Environmental Health Sciences [NIEHS] National Toxicology Program [NTP] U.S. Food and Drug Administration [FDA] Tox21 Assay Overview: As cancer cells divide rapidly and during every cell division they need to duplicate their genome by DNA replication. The failure to do so results in the cancer cell death. Based on this concept, many chemotherapeutic agents were developed but have limitations such as low efficacy and severe side effects etc. A new cell based assay was developed to find the compounds that effectively block DNA replication either by directly damaging DNA or by inhibiting other cellular mechanisms. Enhanced Level of Genome Instability Gene 1 (ELG1; human ATAD5) protein levels increase in response to various types of DNA damage. Using a luciferase reporter-gene tagged with ATAD5, a cell-based assay [developed by Kyungjae Myung, NHGRI, NIH] was used to measure the induction of ATAD5 in human embryonic kidney cells (HEK293T). So, increase in luciferase activity can be used to identify the compounds that cause genetic stress.
Tox21 Assay Protocol Summary: For genotoxicity screening, 2,000 cells in 5 uL/well were dispensed into white, solid-bottom 1536-well plates using a Multidrop Combi (Thermo Scientific) dispenser. Following transfer of 23 nL compound or DMSO vehicle by a pin tool, the plates were incubated 16 hr at 37C and 5% CO2. 5 ul Amplite (AAT Bioquest, Inc.) was then added to each plate and following 30 min incubation at room temperature, luciferase activity was quantified on a ViewLux CCD-based plate reader.
Potency is read from the fitted curve at half-maximal effect.

Q: Which Potency does the source give for `CC(C)n1nc(-c2cc3cc(O)ccc3[nH]2)c2c(N)ncnc21` here?
A: 9.44 µM (active)

Q: With `CCCCCCCCNC(C)C(O)c1ccc(SC(C)C)cc1` (stereo not given) as the compound, how does the Potency read?
A: inactive

Q: Which Potency does the source give for `CSc1ccc(/C=C2/C(C)=C(CC(=O)O)c3cc(F)ccc32)cc1` here?
A: inactive

Q: Which Potency does the source give for `NNc1nc(-c2ccccc2)cs1` here?
A: inactive

Q: Which Potency does the source give for `C[C@H](CCC(=O)O)[C@H]1CC[C@H]2[C@@H]3CC[C@@H]4C[C@H](O)CC[C@]4(C)[C@H]3CC[C@]12C` here?
A: inactive

Q: With `CCOc1ccc2nc3cc(N)ccc3c(N)c2c1` as the compound, how does the Potency read?
A: inactive

Q: Which Potency does the source give for `C[n+]1cc2c3c(ccc2c2ccc4cc5c(cc4c21)OCO5)OCO3` here?
A: inactive

Q: With `Cc1ccc2oc(CN(Cc3ccccc3)C(=O)Nc3c(F)cc(F)cc3F)c(-c3ccc(Cl)cc3)c2c1` as the compound, how does the Potency read?
A: inactive

Q: Which Potency does the source give for `COc1c(C)c2c(c(O)c1C/C=C(\C)CCC(=O)O)C(=O)OC2` here?
A: inactive

Q: With `CCCCN(CCCC)C(=O)N(CCCC)CCCC` as the compound, how does the Potency read?
A: inactive

Q: For `CC(C)(C)C(=O)OCOC(=O)[C@@H]1N2C(=O)[C@@H](NC(=O)[C@H](N)c3ccccc3)[C@H]2SC1(C)C`, which Potency is on record?
A: inactive

Q: For `CCN(C(=O)N(CC)c1ccccc1)c1ccccc1`, which Potency is on record?
A: inactive

Q: Which Potency does the source give for `O=c1[nH]cnc2nc[nH]c12` here?
A: inactive

Q: For `CCC(C)Nc1ccc(NC(C)CC)cc1` (stereo not given), which Potency is on record?
A: inactive

Q: For `OC1(c2ccc(Cl)c(C(F)(F)F)c2)CCN(CCCC(c2ccc(F)cc2)c2ccc(F)cc2)CC1`, which Potency is on record?
A: inactive

Q: With `ON=C1CCCC1` as the compound, how does the Potency read?
A: inactive

Q: For `CCCCN1C(=O)[C@@H]([C@H](O)C2CCCCC2)NC(=O)C12CCN(Cc1ccc(Oc3ccc(C(=O)O)cc3)cc1)CC2`, which Potency is on record?
A: inactive

Q: Which Potency does the source give for `CC(=O)S[C@@H]1CC2=CC(=O)CC[C@]2(C)[C@H]2CC[C@@]3(C)[C@@H](CC[C@@]34CCC(=O)O4)[C@H]12` here?
A: inactive

Q: With `CCc1cc(SCc2sc(-c3ccc(C(F)(F)F)cc3)nc2CN2CCN(c3ccc(OC)cc3)CC2)ccc1OCC(=O)O` as the compound, how does the Potency read?
A: inactive

Q: For `CCCCc1oc2ccc(NS(C)(=O)=O)cc2c1C(=O)c1ccc(OCCCN(CCCC)CCCC)cc1`, which Potency is on record?
A: inactive

Q: Which Potency does the source give for `CCOc1nc2cccc(C(=O)OC(C)OC(=O)OC3CCCCC3)c2n1Cc1ccc(-c2ccccc2-c2nn[nH]n2)cc1` (stereo not given) here?
A: inactive

Q: With `Nc1ccc2cc(S(=O)(=O)O)cc(O)c2c1N=Nc1ccccc1C(F)(F)F` as the compound, how does the Potency read?
A: inactive

Q: For `COc1ccc(-c2ccc3cc(C(=O)O)ccc3c2)cc1C12CC3CC(CC(C3)C1)C2`, which Potency is on record?
A: inactive

Q: With `OCCCCCCCCCCCCBr` as the compound, how does the Potency read?
A: inactive

Q: For `CN(C/C=C/C#CC(C)(C)C)Cc1cccc2ccccc12`, which Potency is on record?
A: inactive

Q: Which Potency does the source give for `O=[N+]([O-])c1ccccc1Nc1ccccc1` here?
A: inactive

Q: Which Potency does the source give for `C[n+]1ccn(Cc2ccccc2)c1` here?
A: inactive

Q: With `CCCCCCCC/C=C\CCCCCCCCOCCO` as the compound, how does the Potency read?
A: inactive

Q: With `COc1cc(-c2ccc(N=C=O)c(OC)c2)ccc1N=C=O` as the compound, how does the Potency read?
A: inactive

Q: For `CC1=C(C(=O)OC(C)C)C(c2cccc([N+](=O)[O-])c2)C(C(=O)OC2CN(C(c3ccccc3)c3ccccc3)C2)=C(N)N1` (stereo not given), which Potency is on record?
A: inactive

Q: Which Potency does the source give for `Clc1ccc2cc3ccccc3cc2c1` here?
A: inactive

Q: Which Potency does the source give for `COc1ccc(CN2CCN(C(c3ccc(F)cc3)c3ccc(F)cc3)CC2)c(OC)c1OC` here?
A: inactive

Q: With `OCc1c[nH]c2ccccc12` as the compound, how does the Potency read?
A: inactive

Q: For `Cc1cc(O)c(Cl)c(C)c1Cl`, which Potency is on record?
A: inactive

Q: For `CCCCC(CC)COP(=O)(O)OCC(CC)CCCC` (stereo not given), which Potency is on record?
A: inactive

Q: With `CCC(N)(CO)CO` as the compound, how does the Potency read?
A: inactive

Q: With `O=C(Nc1cccc(C(F)(F)F)c1)c1cc(Br)cc(Br)c1O` as the compound, how does the Potency read?
A: inactive

Q: Which Potency does the source give for `CC(=O)SC[C@@H](Cc1ccccc1)C(=O)NCC(=O)OCc1ccccc1` here?
A: inactive

Q: With `O=C(c1ccc(F)cc1)C1CCN(CCn2c(=O)[nH]c3ccccc3c2=O)CC1` as the compound, how does the Potency read?
A: inactive

Q: Which Potency does the source give for `CCc1cc(Cc2cc(CC)c(N)c(CC)c2)cc(CC)c1N` here?
A: inactive
